Experimental data as given in paper PMC7862700, “An all-to-all approach to the identification of sequence-specific readers for epigenetic DNA modifications on cytosine”.

Experiments:
Test in all cases: DAPPL (digital affinity profiling via proximity ligation, sequencing); 10 mM Tris-HCl pH 7.5, 50 mM NaCl, 1 mM DTT, 4% glycerol, room temperature, 30 min; GST-TFs on glutathione beads, 16-mer random dsDNA library, 0.1% formaldehyde crosslink after washing; high values mean tight binding
FLI1 = molecular target: T1, FLI1 (Homo sapiens, UniProt Q01543 1-452); conditions: protein: recombinant; tags: N-terminal GST; dsDNA, one strand shown
T1 sequence: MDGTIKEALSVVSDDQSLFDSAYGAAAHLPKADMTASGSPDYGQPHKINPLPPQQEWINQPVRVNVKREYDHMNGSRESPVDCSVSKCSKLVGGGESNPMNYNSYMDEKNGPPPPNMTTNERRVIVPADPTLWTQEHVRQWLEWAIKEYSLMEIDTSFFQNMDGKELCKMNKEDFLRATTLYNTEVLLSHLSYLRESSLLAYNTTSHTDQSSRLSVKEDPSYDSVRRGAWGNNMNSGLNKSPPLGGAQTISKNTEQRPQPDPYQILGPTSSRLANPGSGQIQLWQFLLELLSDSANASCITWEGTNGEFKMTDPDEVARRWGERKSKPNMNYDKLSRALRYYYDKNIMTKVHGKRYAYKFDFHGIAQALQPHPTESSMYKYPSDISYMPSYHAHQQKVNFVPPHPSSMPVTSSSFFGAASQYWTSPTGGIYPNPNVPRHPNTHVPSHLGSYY
Procedure, shortened: (§1)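 The binding signal reported is, for every hexamer, its read frequency for a factor over its read frequency for the tag-only sample. Reads came from pools of yeast-expressed, GST-fused human transcription factors on glutathione beads, barcoded with DNA and mixed with that sample, which were incubated with 200 nmole of a random double-stranded 16-mer DNA library in Tris/NaCl/DTT/glycerol buffer at room temperature for 30 min. After washing, the pools were crosslinked with 0.1% formaldehyde, proximity-ligated with BsaI/T4 ligase for 1 h at 37 °C, PCR-amplified and sequenced on an Illumina NextSeq500.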

ELK1 = molecular target: T2, ELK1 (Homo sapiens, UniProt P19419 1-428); conditions: protein: recombinant; tags: N-terminal GST; dsDNA, one strand shown
T2 sequence: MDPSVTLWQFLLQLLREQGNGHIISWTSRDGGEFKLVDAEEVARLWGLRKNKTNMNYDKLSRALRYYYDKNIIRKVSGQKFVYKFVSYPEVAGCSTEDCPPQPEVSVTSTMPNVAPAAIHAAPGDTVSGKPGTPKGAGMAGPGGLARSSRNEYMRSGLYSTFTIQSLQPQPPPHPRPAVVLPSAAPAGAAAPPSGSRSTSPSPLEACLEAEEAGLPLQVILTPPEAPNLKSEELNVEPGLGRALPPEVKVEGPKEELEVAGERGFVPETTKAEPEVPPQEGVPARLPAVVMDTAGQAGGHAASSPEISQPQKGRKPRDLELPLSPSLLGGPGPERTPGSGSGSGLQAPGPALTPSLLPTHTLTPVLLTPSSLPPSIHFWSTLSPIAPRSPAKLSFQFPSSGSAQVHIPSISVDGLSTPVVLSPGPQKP
Procedure, shortened: as §1

GABPA = molecular target: T3, GABPA (Homo sapiens, UniProt Q06546 1-454); conditions: protein: recombinant; tags: N-terminal GST; dsDNA, one strand shown
T3 sequence: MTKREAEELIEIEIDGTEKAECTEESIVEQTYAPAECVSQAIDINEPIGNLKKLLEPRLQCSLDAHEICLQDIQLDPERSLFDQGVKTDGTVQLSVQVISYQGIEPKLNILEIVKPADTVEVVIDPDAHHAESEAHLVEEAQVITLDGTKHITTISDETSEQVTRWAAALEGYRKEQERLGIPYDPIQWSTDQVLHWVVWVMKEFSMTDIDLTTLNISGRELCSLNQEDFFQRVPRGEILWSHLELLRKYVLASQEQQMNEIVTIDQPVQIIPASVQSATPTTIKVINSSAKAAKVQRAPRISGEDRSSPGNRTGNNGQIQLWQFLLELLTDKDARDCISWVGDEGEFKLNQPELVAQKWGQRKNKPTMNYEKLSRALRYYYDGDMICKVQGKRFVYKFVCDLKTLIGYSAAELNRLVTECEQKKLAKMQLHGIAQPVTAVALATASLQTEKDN
Procedure, shortened: as §1

ERG = molecular target: T4, ERG (Homo sapiens, UniProt P11308 1-479); conditions: protein: recombinant; tags: N-terminal GST; dsDNA, one strand shown
T4 sequence: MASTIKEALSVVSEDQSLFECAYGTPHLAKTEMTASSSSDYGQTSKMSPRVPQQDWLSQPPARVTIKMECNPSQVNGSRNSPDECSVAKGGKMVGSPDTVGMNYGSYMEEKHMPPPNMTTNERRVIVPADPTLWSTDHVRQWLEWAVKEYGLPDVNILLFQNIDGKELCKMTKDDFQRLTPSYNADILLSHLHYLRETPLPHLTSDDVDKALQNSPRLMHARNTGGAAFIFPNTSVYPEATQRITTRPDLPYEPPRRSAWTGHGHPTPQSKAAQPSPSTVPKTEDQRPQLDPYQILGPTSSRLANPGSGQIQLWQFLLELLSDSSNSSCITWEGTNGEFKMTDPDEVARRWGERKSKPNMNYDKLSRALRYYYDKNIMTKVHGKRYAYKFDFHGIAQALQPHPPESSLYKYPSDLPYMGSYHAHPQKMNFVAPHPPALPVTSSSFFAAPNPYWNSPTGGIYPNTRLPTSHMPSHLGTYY
Procedure, shortened: as §1

ELF1 = ELF1 (Homo sapiens, UniProt P32519 1-619); conditions: protein: recombinant; tags: N-terminal GST; dsDNA, one strand shown
Procedure, shortened: as §1

EHF = molecular target: T5, EHF (Homo sapiens, UniProt Q9NZC4 1-300); conditions: protein: recombinant; tags: N-terminal GST; dsDNA, one strand shown
T5 sequence: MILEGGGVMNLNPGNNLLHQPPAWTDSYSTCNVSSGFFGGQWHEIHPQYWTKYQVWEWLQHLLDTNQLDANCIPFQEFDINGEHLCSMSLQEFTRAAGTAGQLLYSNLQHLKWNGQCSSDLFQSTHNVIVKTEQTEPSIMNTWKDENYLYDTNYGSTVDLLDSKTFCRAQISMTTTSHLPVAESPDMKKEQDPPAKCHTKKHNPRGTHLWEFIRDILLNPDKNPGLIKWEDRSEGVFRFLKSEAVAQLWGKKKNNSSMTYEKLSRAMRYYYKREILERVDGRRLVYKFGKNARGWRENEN
Procedure, shortened: as §1

SPI1 = SPI1 (Homo sapiens, UniProt P17947 1-270); conditions: protein: recombinant; tags: N-terminal GST; dsDNA, one strand shown
Procedure, shortened: as §1

SPIB = SPIB (Homo sapiens, UniProt Q01892 1-262); conditions: protein: recombinant; tags: N-terminal GST; dsDNA, one strand shown
Procedure, shortened: as §1

ELK3 = molecular target: T6, ELK3 (Homo sapiens, UniProt P41970 1-407); conditions: protein: recombinant; tags: N-terminal GST; dsDNA, one strand shown
T6 sequence: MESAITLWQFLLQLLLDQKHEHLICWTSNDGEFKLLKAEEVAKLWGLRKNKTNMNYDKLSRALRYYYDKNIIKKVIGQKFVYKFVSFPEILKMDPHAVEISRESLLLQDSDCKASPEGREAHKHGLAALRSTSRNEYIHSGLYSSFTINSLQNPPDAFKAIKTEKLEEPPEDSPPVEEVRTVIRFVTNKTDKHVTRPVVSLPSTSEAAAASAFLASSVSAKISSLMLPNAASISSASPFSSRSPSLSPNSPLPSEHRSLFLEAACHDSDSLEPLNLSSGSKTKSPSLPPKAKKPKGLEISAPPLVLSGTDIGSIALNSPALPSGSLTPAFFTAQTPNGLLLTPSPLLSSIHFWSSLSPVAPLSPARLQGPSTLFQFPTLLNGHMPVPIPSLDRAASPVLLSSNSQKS
Procedure, shortened: as §1

FEV = molecular target: T7, FEV (Homo sapiens, UniProt Q99581 1-238); conditions: protein: recombinant; tags: N-terminal GST; dsDNA, one strand shown
T7 sequence: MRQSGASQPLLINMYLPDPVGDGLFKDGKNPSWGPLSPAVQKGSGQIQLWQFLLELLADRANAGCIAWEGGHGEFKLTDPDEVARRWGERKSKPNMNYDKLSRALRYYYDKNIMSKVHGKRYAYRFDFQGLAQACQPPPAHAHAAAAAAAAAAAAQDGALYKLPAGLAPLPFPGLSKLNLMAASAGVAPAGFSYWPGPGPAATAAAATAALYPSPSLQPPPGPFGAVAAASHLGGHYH
Procedure, shortened: as §1

ETV5 = ETV5 (Homo sapiens, UniProt P41161 1-510); conditions: protein: recombinant; tags: N-terminal GST; dsDNA, one strand shown
Procedure, shortened: as §1

HSF1 = HSF1 (Homo sapiens, UniProt Q00613 1-529); conditions: protein: recombinant; tags: N-terminal GST; chain copies: 3; dsDNA, one strand shown
Procedure, shortened: as §1

SPIC = molecular target: T8, SPIC (Homo sapiens, UniProt Q8N5J4 1-248); conditions: protein: recombinant; tags: N-terminal GST; dsDNA, one strand shown
T8 sequence: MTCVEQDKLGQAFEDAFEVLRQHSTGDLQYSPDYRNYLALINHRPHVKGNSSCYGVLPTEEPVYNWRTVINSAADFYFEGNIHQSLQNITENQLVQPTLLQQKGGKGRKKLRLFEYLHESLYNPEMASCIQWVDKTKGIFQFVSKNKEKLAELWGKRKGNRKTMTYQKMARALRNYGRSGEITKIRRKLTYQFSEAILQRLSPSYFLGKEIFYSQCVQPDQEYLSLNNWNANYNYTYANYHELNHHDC
Procedure, shortened: as §1

ELF4 = ELF4 (Homo sapiens, UniProt Q99607 1-663); conditions: protein: recombinant; tags: N-terminal GST; dsDNA, one strand shown
Procedure, shortened: as §1

ELK4 = molecular target: T9, ELK4 (Homo sapiens, UniProt P28324-2 1-405); conditions: protein: recombinant; tags: N-terminal GST; dsDNA, one strand shown
T9 sequence: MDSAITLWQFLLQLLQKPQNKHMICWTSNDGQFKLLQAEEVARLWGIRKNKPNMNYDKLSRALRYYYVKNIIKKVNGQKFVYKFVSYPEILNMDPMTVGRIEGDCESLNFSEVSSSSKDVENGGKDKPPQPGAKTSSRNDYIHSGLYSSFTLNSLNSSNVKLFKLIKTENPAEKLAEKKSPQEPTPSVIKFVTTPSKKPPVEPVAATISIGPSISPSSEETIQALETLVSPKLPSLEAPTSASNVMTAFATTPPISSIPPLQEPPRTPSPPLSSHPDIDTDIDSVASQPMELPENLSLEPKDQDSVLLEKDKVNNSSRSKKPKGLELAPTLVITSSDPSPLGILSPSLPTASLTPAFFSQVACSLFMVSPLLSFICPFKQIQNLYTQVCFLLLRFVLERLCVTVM
Procedure, shortened: as §1

ETV2 = molecular target: T10, ETV2 (Homo sapiens, UniProt O00321 1-342); conditions: protein: recombinant; tags: N-terminal GST; dsDNA, one strand shown
T10 sequence: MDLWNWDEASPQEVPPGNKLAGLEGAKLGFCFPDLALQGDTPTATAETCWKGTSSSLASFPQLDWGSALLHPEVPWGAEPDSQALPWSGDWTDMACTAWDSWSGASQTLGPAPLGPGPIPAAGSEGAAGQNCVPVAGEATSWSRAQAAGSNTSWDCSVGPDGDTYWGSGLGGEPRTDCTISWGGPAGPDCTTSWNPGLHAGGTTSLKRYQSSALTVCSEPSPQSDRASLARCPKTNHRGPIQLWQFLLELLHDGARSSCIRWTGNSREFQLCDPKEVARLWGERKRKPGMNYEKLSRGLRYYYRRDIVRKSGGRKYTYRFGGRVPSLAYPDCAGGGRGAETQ
Procedure, shortened: as §1

ELF3 = molecular target: T11, ELF3 (Homo sapiens, UniProt P78545 1-371); conditions: protein: recombinant; tags: N-terminal GST; dsDNA, one strand shown
T11 sequence: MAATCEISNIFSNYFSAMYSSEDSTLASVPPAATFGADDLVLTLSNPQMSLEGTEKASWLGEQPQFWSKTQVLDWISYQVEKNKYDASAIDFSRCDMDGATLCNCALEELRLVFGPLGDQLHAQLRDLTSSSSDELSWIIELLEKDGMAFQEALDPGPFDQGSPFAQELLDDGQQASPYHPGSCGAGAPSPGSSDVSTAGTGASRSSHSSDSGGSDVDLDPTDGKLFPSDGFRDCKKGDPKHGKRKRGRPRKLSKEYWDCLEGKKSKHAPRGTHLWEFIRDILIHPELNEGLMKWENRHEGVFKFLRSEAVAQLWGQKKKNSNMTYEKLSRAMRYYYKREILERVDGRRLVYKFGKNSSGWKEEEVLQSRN
Procedure, shortened: as §1

CRX = CRX (Homo sapiens, UniProt O43186 1-299); conditions: protein: recombinant; tags: N-terminal GST; dsDNA, one strand shown
Procedure, shortened: as §1

ETV1 = ETV1 (Homo sapiens, UniProt P50549 1-477); conditions: protein: recombinant; tags: N-terminal GST; dsDNA, one strand shown
Procedure, shortened: as §1

Sequence of ETV1 (P50549 whole entry): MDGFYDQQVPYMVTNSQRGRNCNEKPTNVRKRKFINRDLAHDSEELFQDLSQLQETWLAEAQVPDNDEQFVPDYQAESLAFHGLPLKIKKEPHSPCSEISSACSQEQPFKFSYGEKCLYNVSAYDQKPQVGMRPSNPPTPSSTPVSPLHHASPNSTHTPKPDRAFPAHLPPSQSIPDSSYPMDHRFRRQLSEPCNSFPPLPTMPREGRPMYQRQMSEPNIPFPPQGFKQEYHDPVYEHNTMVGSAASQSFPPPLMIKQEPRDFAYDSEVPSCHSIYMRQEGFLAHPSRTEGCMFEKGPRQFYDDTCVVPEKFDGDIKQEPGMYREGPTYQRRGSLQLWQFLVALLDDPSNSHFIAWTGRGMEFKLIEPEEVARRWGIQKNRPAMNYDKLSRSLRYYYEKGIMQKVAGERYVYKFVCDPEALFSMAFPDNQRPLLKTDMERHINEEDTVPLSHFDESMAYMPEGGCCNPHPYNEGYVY
Sequence of CRX (O43186 whole entry): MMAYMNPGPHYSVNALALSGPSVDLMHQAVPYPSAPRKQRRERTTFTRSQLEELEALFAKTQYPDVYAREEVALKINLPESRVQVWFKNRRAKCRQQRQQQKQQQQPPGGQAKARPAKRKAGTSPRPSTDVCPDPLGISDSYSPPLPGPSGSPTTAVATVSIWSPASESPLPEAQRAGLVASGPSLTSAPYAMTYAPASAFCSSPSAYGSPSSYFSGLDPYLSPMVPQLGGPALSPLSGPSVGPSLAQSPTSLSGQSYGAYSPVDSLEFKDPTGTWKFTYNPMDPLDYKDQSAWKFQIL
Sequence of SPIB (Q01892 whole entry): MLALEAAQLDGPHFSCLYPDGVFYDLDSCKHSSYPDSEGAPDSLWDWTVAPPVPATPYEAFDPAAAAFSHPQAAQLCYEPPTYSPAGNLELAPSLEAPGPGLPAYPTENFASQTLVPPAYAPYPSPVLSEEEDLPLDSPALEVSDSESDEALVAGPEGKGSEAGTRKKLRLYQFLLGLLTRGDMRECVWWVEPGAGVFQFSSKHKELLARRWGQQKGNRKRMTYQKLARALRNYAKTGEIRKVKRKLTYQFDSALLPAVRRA
Sequence of ETV5 (P41161 whole entry): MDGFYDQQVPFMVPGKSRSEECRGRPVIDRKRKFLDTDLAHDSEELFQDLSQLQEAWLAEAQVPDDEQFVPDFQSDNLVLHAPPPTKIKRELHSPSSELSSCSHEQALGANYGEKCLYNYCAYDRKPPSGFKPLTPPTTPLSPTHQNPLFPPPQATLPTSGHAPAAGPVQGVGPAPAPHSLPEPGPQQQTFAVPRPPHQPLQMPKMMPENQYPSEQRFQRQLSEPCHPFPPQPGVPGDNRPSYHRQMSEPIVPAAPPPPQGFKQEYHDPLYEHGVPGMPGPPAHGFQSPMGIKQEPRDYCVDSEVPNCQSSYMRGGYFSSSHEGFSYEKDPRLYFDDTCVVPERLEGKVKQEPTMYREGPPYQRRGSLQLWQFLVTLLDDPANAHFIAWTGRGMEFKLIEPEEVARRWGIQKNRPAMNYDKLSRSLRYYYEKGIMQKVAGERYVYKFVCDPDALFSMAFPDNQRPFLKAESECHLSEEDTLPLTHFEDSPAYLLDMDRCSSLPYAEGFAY
Sequence of ELF4 (Q99607 whole entry): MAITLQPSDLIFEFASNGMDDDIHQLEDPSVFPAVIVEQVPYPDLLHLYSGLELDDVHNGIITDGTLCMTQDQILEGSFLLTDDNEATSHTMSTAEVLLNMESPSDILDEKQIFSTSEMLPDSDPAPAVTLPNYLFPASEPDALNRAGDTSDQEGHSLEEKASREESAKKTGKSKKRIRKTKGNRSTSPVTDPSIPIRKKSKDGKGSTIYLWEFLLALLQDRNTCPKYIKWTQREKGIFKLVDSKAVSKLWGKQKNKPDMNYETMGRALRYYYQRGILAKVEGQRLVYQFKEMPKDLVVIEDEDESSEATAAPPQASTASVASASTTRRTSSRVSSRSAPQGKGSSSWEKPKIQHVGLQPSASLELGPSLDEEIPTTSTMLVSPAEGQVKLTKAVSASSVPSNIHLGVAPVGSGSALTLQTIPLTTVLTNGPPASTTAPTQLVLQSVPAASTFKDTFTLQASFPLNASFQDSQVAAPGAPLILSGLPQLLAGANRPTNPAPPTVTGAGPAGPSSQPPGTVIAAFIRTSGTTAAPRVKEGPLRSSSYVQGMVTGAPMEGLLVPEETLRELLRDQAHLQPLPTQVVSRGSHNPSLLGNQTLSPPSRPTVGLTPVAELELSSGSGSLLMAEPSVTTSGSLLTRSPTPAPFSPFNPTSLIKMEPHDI
Sequence of HSF1 (Q00613 whole entry): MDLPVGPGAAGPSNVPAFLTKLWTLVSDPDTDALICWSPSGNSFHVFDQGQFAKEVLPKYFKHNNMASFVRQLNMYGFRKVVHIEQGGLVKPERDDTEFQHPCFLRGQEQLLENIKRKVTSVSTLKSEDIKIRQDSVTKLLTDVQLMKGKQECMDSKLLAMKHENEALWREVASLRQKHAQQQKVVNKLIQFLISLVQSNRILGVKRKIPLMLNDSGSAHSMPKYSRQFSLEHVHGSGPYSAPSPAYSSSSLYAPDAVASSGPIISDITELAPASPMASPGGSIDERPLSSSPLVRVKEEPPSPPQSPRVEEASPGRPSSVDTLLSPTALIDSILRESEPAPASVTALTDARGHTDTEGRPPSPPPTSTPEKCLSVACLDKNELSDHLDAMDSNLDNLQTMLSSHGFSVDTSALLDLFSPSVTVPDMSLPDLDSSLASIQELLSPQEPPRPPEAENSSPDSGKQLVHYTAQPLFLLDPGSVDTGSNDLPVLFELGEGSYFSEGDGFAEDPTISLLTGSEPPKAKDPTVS
Sequence of ELF1 (P32519 whole entry): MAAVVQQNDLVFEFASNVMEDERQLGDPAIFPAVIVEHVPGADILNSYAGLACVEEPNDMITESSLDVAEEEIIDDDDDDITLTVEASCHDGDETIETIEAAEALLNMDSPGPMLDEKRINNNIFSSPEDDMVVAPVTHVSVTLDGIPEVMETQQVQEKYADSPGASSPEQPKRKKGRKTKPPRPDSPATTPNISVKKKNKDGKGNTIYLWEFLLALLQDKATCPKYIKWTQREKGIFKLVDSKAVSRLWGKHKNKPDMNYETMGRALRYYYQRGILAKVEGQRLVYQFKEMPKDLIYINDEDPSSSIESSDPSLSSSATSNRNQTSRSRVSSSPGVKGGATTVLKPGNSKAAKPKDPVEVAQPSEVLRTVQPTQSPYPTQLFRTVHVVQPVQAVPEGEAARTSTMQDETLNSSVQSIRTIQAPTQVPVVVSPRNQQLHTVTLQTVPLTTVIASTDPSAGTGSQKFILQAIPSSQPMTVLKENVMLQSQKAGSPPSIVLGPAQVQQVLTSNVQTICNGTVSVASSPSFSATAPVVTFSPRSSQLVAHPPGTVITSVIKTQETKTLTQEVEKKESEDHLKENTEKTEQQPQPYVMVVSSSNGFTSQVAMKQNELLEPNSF

CCCCTC
binding signal (FLI1): 1.48 fold enrichment (6-mer frequency, TF over GST control)
binding signal (ELK1): 1.29 fold enrichment (6-mer frequency, TF over GST control)
binding signal (GABPA): 1.45 fold enrichment (6-mer frequency, TF over GST control)
binding signal (ERG): 1.28 fold enrichment (6-mer frequency, TF over GST control)
binding signal (ELF1): 1.43 fold enrichment (6-mer frequency, TF over GST control)
binding signal (EHF): 1.31 fold enrichment (6-mer frequency, TF over GST control)
binding signal (SPI1): 1.39 fold enrichment (6-mer frequency, TF over GST control)
binding signal (SPIB): 1.55 fold enrichment (6-mer frequency, TF over GST control)
binding signal (ELK3): 1.37 fold enrichment (6-mer frequency, TF over GST control)
binding signal (FEV): 1.41 fold enrichment (6-mer frequency, TF over GST control)
binding signal (ETV5): 1.37 fold enrichment (6-mer frequency, TF over GST control)
binding signal (HSF1): 1.13 fold enrichment (6-mer frequency, TF over GST control)
binding signal (SPIC): 1.17 fold enrichment (6-mer frequency, TF over GST control)
binding signal (ELF4): 1.48 fold enrichment (6-mer frequency, TF over GST control)
binding signal (ELK4): 1.5 fold enrichment (6-mer frequency, TF over GST control)
binding signal (ETV2): 1.49 fold enrichment (6-mer frequency, TF over GST control)
binding signal (ELF3): 1.35 fold enrichment (6-mer frequency, TF over GST control)
binding signal (CRX): 1.14 fold enrichment (6-mer frequency, TF over GST control)
binding signal (ETV1): 1.51 fold enrichment (6-mer frequency, TF over GST control)
